Measured values from PubChem BioAssay (NCATS).
Inconclusive results are not listed. Calls of active or inactive are those of the source. Calls follow the shape of the dose curve; as a rule, active = well fitted curve in the direction sought with a large enough effect; inconclusive = small, poorly fitted or top-dose-only effect, or another doubt; inactive = no such curve, though single readings can be large; an effect the other way counts as inactive or inconclusive.

Legend:
[1] = qHTS for Inhibitors of Plasmodium falciparum (DD2) proliferation (AID 504314);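 also: parasite DNA measured by SYBR Green fluorescence after red cell lysis; plate controls were DMSO vehicle for no effect and artemisinin wells for full effect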
Method in brief: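 Erythrocytes infected with P. falciparum Dd2 (0.3% parasitemia, 2.5% hematocrit) exposed to compound 72 h at 37C, 5% CO2. Parasite DNA quantified by SYBR Green fluorescence after saponin/Triton lysis overnight; normalized to 0.29 uM artemisinin and DMSO.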

[2] = qHTS for Inhibitors of Plasmodium falciparum (GB4) proliferation (AID 504315);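 also: 0% = DMSO vehicle and -100% = 0.29 µM artemisinin control; nearly all actives have a fitted effect of over 50% in size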
Method in brief: (§1)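 Erythrocytes infected with P. falciparum line (0.3% parasitemia, 2.5% hematocrit final) incubated with compounds 72 h at 37 °C, 5% CO2; SYBR Green lysis buffer added, fluorescence read next day. Normalized to 0.29 uM artemisinin and DMSO.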

[3] = qHTS for Inhibitors of Plasmodium falciparum (7G8) proliferation (AID 504316);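 also: 0% = DMSO vehicle and -100% = 0.29 µM artemisinin full kill; nearly all actives have a fitted effect of over 65% in size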
Method in brief: as §1

[4] = qHTS for Inhibitors of Plasmodium falciparum (CP250) proliferation (AID 504320);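 also: plate controls were DMSO vehicle for no effect and 0.29 µM artemisinin control for full effect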
Method in brief: as §1

[5] = target: Rap guanine nucleotide exchange factor 3 (Homo sapiens) (UniProt O95398); test: Confirmatory qHTS for antagonist of cAMP-regulated guanine nucleotide exchange factor 3 (EPAC1) (AID 1645880); details: EPAC1 Rap1B-BODIPY-GDP exchange, fluorescence; activity, negative = inhibition: at 115 µM (top of the series); also: nearly all actives have a fitted effect of over 55% in size; also: potency is read from the fitted curve at half-maximal effect;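 as to activity, negative = inhibition: plate controls were DMSO only for no effect and full effect of the ATA control for full effect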
Rap guanine nucleotide exchange factor 3 (Homo sapiens), sequence (O95398 whole entry, looked up): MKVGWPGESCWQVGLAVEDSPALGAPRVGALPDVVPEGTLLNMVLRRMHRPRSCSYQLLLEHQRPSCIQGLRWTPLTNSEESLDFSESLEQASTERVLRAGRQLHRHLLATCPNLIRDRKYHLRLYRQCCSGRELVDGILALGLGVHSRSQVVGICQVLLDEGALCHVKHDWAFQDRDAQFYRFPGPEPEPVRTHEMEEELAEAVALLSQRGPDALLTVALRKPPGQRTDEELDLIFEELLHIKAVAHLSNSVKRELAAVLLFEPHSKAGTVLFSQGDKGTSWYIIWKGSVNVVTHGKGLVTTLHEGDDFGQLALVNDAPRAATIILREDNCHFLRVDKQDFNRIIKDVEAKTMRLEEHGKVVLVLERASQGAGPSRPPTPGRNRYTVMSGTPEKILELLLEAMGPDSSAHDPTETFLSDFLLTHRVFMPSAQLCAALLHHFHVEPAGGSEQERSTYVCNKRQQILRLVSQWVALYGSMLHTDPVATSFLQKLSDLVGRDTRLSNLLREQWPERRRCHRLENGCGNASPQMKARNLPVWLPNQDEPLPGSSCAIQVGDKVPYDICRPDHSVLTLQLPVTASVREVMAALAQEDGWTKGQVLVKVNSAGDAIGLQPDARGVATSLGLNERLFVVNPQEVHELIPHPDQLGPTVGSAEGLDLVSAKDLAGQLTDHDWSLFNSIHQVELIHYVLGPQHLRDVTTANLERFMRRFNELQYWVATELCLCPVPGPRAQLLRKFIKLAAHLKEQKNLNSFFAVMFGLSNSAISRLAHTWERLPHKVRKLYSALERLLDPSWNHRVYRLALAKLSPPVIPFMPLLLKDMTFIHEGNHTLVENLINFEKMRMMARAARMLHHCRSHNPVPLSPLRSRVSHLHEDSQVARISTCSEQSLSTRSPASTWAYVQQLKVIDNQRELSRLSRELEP
Method in brief: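 Nucleotide exchange uses 100 nM EPAC1, 250 nM RAP1B-BODIPY-GDP and 50 uM GDP, with compounds in a concentration-titration series. After 5 min at room temperature, fluorescence (480 nm ex/540 nm em) is read every 5 min for 30 min. Data are normalized to control ATA and DMSO.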

[6] = target: Rap guanine nucleotide exchange factor 3 (Homo sapiens) (UniProt O95398); test: Confirmatory qHTS for agonist of cAMP-regulated guanine nucleotide exchange factor 3 (EPAC1) (AID 1645881);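 also: EPAC1 catalysed release of BODIPY-GDP from Rap1B seen as fluorescence loss; 100% = effect of cAMP agonist control; nearly all actives have a fitted effect of over 75% in size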
[7] = target: Rap guanine nucleotide exchange factor 4 (Homo sapiens) (UniProt Q8WZA2); test: Confirmatory qHTS for agonist of cAMP-regulated guanine nucleotide exchange factor 4 (EPAC2) (AID 1645884);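 also: nucleotide exchange releases bodipy-GDP from Rap1 and this lowers its fluorescence; % is scaled to controls: 0 for no effect and ±100 for the full control effect; nearly all actives have a fitted effect of over 65% in size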
Rap guanine nucleotide exchange factor 4 (Homo sapiens), sequence (Q8WZA2 whole entry, looked up): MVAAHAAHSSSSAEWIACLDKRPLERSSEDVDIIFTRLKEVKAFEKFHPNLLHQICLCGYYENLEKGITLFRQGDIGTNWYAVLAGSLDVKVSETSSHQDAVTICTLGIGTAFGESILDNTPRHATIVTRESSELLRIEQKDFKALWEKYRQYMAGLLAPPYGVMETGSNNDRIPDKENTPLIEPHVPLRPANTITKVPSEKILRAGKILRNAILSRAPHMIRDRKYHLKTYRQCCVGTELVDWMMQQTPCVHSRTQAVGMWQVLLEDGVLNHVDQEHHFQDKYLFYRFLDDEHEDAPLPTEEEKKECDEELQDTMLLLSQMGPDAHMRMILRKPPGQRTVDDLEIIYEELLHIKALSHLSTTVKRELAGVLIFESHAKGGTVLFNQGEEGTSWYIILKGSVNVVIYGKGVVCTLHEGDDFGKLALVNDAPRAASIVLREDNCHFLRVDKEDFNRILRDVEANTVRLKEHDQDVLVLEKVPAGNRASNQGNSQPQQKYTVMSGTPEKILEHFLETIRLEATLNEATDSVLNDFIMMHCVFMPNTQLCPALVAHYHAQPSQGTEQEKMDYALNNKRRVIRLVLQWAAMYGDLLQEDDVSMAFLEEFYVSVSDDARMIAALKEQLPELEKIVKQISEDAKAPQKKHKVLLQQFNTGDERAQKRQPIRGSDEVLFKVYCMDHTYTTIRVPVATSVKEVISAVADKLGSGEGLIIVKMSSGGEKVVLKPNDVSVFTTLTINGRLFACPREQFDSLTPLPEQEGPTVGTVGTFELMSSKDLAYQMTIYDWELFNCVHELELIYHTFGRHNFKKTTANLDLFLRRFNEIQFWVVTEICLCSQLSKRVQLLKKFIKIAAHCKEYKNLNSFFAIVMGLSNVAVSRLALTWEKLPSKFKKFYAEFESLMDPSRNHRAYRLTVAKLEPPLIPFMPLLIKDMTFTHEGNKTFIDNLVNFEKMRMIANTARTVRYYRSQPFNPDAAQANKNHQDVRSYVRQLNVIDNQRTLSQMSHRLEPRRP

[8] = target: Rap guanine nucleotide exchange factor 4 (Homo sapiens) (UniProt Q8WZA2); test: Confirmatory qHTS for antagonist of cAMP-regulated guanine nucleotide exchange factor 4 (EPAC2) (AID 1645885); also: nearly all actives have a fitted effect of over 25% in size; also: potency is read from the fitted curve at half-maximal effect; as to activity change, negative = inhibition: % is scaled to controls: 0 for no effect and ±100 for the full control effect
[9] = target: Rap guanine nucleotide exchange factor 3 (Homo sapiens) (UniProt O95398); test: Counterscreen qHTS for antagonist of cAMP-regulated guanine nucleotide exchange factor 3 (EPAC1) (AID 1645888);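 also: fluorescence loss as bound BODIPY-GDP is released from Rap1B; % of control where 0% means no effect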
Method in brief: (§2)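 Measured: fluorescence of BODIPY-GDP bound to Rap1B, which falls as exchange proceeds. Conditions include 50 uM competing GDP, 5 and 30 min reads, and a later cAMP challenge for antagonist detection.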

[10] = target: Tumor susceptibility gene 101 protein (Homo sapiens) (UniProt Q99816); test: qHTS Assay for Iinhibitors of HIV-1 Budding by Blocking the Interaction of PTAP/TSG101: Hit Validation (AID 651600); also: % is scaled to controls: 0 for no effect and ±100 for the full control effect; nearly all actives have a fitted effect of over 70% in size
Tumor susceptibility gene 101 protein (Homo sapiens), sequence (Q99816 whole entry, looked up): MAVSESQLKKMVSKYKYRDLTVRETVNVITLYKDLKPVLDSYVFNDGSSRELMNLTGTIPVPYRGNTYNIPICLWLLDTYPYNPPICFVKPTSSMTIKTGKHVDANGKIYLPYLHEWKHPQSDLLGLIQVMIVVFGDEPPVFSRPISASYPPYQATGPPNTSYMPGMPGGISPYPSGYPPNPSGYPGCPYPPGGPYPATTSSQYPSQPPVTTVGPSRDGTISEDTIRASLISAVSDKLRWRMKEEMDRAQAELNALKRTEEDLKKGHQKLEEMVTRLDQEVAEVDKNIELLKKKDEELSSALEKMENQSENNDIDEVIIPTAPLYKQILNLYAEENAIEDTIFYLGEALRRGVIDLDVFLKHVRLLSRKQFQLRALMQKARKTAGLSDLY
Method in brief: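 Measuring PTAP–Tsg101 interaction by FP: protein at 10 uM and fluorescent peptide at 50 nM (final), buffer 10 mM HEPES pH 7.5 with 0.15 M NaCl, 3 mM EDTA, 0.1 mM TCEP, 0.01% Tween 20; 20 min incubation, r.t.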

[11] = qHTS for Inhibitors of Plasmodium falciparum (HB3) proliferation (AID 504318);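 also: 0% = DMSO vehicle and -100% = artemisinin control; nearly all actives have a fitted effect of over 60% in size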
Method in brief: as §1

[12] = target: Rap guanine nucleotide exchange factor 3 (Homo sapiens) (UniProt O95398); test: Counterscreen qHTS for agonist of cAMP-regulated guanine nucleotide exchange factor 3 (EPAC1) (AID 1645889); also: % of control where 0% means no effect; nearly all actives have a fitted effect of over 40% in size
Method in brief: as §2

COc1ccc2c(c1)O[C@H](c1ccc3c(c1)OCO3)[C@@H](O)C2=O
inactive: outcome [1] | outcome [2] | outcome [3] | outcome [4] | Potency [5] | Potency [6] | activation [7] 6.45% [at 17.1 µM, percent relative to cAMP agonist control] | Potency [8] | activity change, negative = inhibition [9] -0.524% [at 30.8 µM]

COc1cccc(NC(=O)/C(C#N)=C/c2ccc(-c3ccc(C)cc3)o2)c1
inactive: Potency [10] | Potency [5] | Potency [6] | Potency [7] | Potency [8] | Potency [9]

N#C/C(=C\c1ccccn1)c1nc2ccccc2s1
active: Potency [5] 19 µM
inactive: Potency [10] | Potency [6] | Potency [7] | Potency [8] | Potency [9]

COC(=O)C1=C(C(=O)OC)[C@@H]2N(Cc3ccccc3)c3ccccc3[C@@]23C[C@@H](C(=O)OC)N=C3N1
inactive: outcome [1] | outcome [2] | outcome [3] | outcome [11] | outcome [4] | Potency [5] | Potency [6] | activation [7] 0% [at 17.1 µM, percent relative to cAMP agonist control] | Potency [8] | activity change, negative = inhibition [9] 17% [at 30.8 µM]

COc1cccc(C(=O)C(CCC#N)c2ccccc2)c1 (stereo unspecified)
inactive: Potency [5] | Potency [6] | Potency [7] | Potency [8] | Potency [12]

Cc1cc(C)c(Nc2cc(S(=O)(=O)O)c(N)c3c2C(=O)c2ccccc2C3=O)c(C)c1
inactive: Potency [6] | Potency [7] | Potency [12]
active: Potency [5] 30.1 µM | Potency [8] 75.7 µM

CC1(Cc2ccccc2OC(F)(F)F)C(=O)Nc2ccc(-c3ccsc3)cc21 (stereo unspecified)
active: Potency [5] 42.6 µM | Potency [8] 33.8 µM
inactive: Potency [6] | Potency [7] | Potency [12]

Cn1c(N)c(C(=O)COC(=O)CCOc2ccc(C(C)(C)C)cc2)c(=O)n(C)c1=O
inactive: Potency [5] | Potency [6] | Potency [7] | Potency [8] | Potency [12]

Cn1cc([C@]2(O)C(=O)Nc3ccc(OC(F)(F)F)cc32)c2ccccc21
inactive: Potency [5] | Potency [6] | activation [7] 14.8% [at 17.1 µM, percent relative to cAMP agonist control] | Potency [8] | activation [12] 32.2% [at 30.8 µM]

COc1ccc(N2CCN(CCCNC(=O)c3ccc4nc(CCc5ccccc5)oc4c3)CC2)cc1
inactive: Potency [5] | Potency [6] | Potency [7] | Potency [8] | Potency [12]

CCC1=NN(C(=O)c2ccc(Br)cc2)C(O)(c2ccccc2)C1 (stereo unspecified)
inactive: Potency [5] | Potency [6] | activation [7] 2.89% [at 17.1 µM, percent relative to cAMP agonist control] | Potency [8] | activation [12] 19.8% [at 30.8 µM]

COc1ccc(N2CCOCC2)c(NC(=O)c2cccc3ccccc23)c1
inactive: Potency [5] | Potency [6] | activation [7] 5.58% [at 17.1 µM, percent relative to cAMP agonist control] | Potency [8] | activation [12] 22.6% [at 30.8 µM]

CCC(=O)NC(c1ccc(C)cc1)c1ccc2cccnc2c1O (stereo unspecified)
active: Potency [8] 5.36 µM
inactive: Potency [5] | Potency [6] | Potency [7] | Potency [12]

Cc1cc(C(=O)Nc2ccon2)c(C)o1
inactive: Potency [5] | Potency [6] | Potency [7] | Potency [12]
active: Potency [8] 84.9 µM
